According to PubChem BioAssay (NCI):
“And” between values parts separate entries of the source, which are not always exact repeats. Identical values can stand only once. About 83,000 compounds went through this panel and 20% of them were active in at least one assay; those are over-represented in the sample as a whole.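 Treatment: one concentration, 48 hours, 96-well format. Scoring: percent growth, with anything below 10 considered active.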 Where a structure was tested more than once in an assay, its records may differ in their call. The source made the active and inactive calls.

Columns and labels:
Assay in all cases: NCI-60 one-dose screen, 48 h (100 = growth as untreated, 0 = no growth, -100 = all killed)
NCI-H23 lung = tested on: NCI-H23 lung
NCI-H226 lung = tested on: NCI-H226 lung
NCI-H322M lung = tested on: NCI-H322M lung
HOP-62 NSCLC = tested on: HOP-62 NSCLC
NCI-H460 lung = tested on: NCI-H460 lung
HOP-92 NSCLC = tested on: HOP-92 NSCLC
NCI-H522 lung = conditions: 10 µM unless noted
A549/ATCC NSCLC = tested on: A549/ATCC NSCLC
786-0 renal = tested on: 786-0 renal
COLO 205 colon = conditions: 10 µM unless noted
DU-145 prostate = tested on: DU-145 prostate
K-562 leukemia = tested on: K-562 leukemia
MALME-3M melanoma = tested on: MALME-3M melanoma
MDA-MB-231 breast = tested on: MDA-MB-231 breast
RXF 393 renal = tested on: RXF 393 renal
SF-268 CNS = tested on: SF-268 CNS
SF-295 CNS = tested on: SF-295 CNS
SF-539 CNS = tested on: SF-539 CNS
UACC-257 melanoma = tested on: UACC-257 melanoma
M14 melanoma = tested on: M14 melanoma

Measured: growth

CC1=C(/C=C/C(C)=C/C=C/C(C)=C/C=N/NC(=S)NC(=S)N/N=C/C=C(C)/C=C/C=C(C)/C=C/C2=C(C)CCCC2(C)C)C(C)(C)CCC1
17.3% (inactive) and 3.05% (active): A549/ATCC NSCLC; 10 µM unless noted
30.3% (inactive) and -7.18% (active): SF-295 CNS; 10 µM unless noted
active: NCI-H23 lung; 10 µM unless noted -27.2% and -49.8% | NCI-H226 lung; 10 µM unless noted -66.4% and -86.6% | HOP-62 NSCLC; 10 µM unless noted -7.59% | NCI-H460 lung; 10 µM unless noted 8.37% and -6.69% | HOP-92 NSCLC; 10 µM unless noted -0.81% and -9.45% | NCI-H522 lung -84.1% and -88.9% | 786-0 renal; 10 µM unless noted -41.4% and -58.8% | COLO 205 colon -79.7% | K-562 leukemia; 10 µM unless noted 1.87% and -33.1% | MALME-3M melanoma; 10 µM unless noted -42.6% and -41.6% | RXF 393 renal; 10 µM unless noted -98.2% | SF-539 CNS; 10 µM unless noted -82.5% and -94.5% | M14 melanoma; 10 µM unless noted -94.8% and -97.5%
21.6% (inactive) and -34.1% (active): MDA-MB-231 breast; 10 µM unless noted
12.7% (inactive) and -28.3% (active): UACC-257 melanoma; 10 µM unless noted
30.9% (inactive) and -13% (active): SF-268 CNS; 10 µM unless noted
inactive: NCI-H322M lung; 10 µM unless noted 85.1% and 63.8% | DU-145 prostate; 10 µM unless noted 45.4% and 40.3%

CC1CCCc2sc3nc(NNC(=O)c4cnccn4)n(-c4ccccc4)c(=O)c3c21 (configuration not stated)
active: NCI-H226 lung; 10 µM unless noted -2.24% and -5.33% | HOP-62 NSCLC; 10 µM unless noted 4.44% and 1.42% | NCI-H460 lung; 10 µM unless noted 3.62% and -47.3% | NCI-H522 lung -10.4% and 6.49% | A549/ATCC NSCLC; 10 µM unless noted 3.51% and 7.07% | COLO 205 colon 4.98% and -2.77% | SF-539 CNS; 10 µM unless noted 6.89% and 6.17% | UACC-257 melanoma; 10 µM unless noted -7.57% and -18.3% | M14 melanoma; 10 µM unless noted 7.99% and -2.42%
16.1% (inactive) and 6.45% (active): 786-0 renal; 10 µM unless noted
15.9% (inactive) and 6.48% (active): NCI-H322M lung; 10 µM unless noted
11.2% (inactive) and -15.9% (active): RXF 393 renal; 10 µM unless noted
inactive: NCI-H23 lung; 10 µM unless noted 23.9% and 20.2% | HOP-92 NSCLC; 10 µM unless noted 44% and 42.3% | DU-145 prostate; 10 µM unless noted 12.2% and 12.9% | K-562 leukemia; 10 µM unless noted 14.2% and 13.4% | MALME-3M melanoma; 10 µM unless noted 15.9% and 11.2% | MDA-MB-231 breast; 10 µM unless noted 28.9% and 25.5% | SF-295 CNS; 10 µM unless noted 22.7% and 11.3%
14.5% (inactive) and 5.5% (active): SF-268 CNS; 10 µM unless noted

COc1cc(NS(C)(=O)=O)ccc1Nc1c2ccccc2nc2c(C)cccc12
active: NCI-H23 lung; 10 µM unless noted -8.23% and 1.07% | NCI-H226 lung; 10 µM unless noted -57.6% and -44.9% | HOP-62 NSCLC; 10 µM unless noted -17.9% and -32.5% | NCI-H460 lung; 10 µM unless noted -36.3% and -9.34% | HOP-92 NSCLC; 10 µM unless noted -17.9% | NCI-H522 lung -14.2% | A549/ATCC NSCLC; 10 µM unless noted -62.9% | 786-0 renal; 10 µM unless noted -41.9% and -40.4% | COLO 205 colon 7.98% and 0.541% | DU-145 prostate; 10 µM unless noted -8.9% and 7.58% | K-562 leukemia; 10 µM unless noted 8.6% and 7.61% | RXF 393 renal; 10 µM unless noted -2.83% and 8.08% | SF-295 CNS; 10 µM unless noted -24.8% | SF-539 CNS; 10 µM unless noted -35.6% and -30.6%
2.5% (active) and 16.2% (inactive): SF-268 CNS; 10 µM unless noted
-3.04% (active) and 29.4% (inactive): MALME-3M melanoma; 10 µM unless noted
inactive: NCI-H322M lung; 10 µM unless noted 22.8% and 28.6% | MDA-MB-231 breast; 10 µM unless noted 36.7% | UACC-257 melanoma; 10 µM unless noted 16.1% | M14 melanoma; 10 µM unless noted 19.4% and 11.8%

NCCSC(C[N+](=O)[O-])c1ccccc1Cl (configuration not stated)
inactive: NCI-H23 lung; 10 µM unless noted 95.6% | NCI-H226 lung; 10 µM unless noted 99.1% | NCI-H322M lung; 10 µM unless noted 91.7% | HOP-62 NSCLC; 10 µM unless noted 106% | NCI-H460 lung; 10 µM unless noted 98.2% | HOP-92 NSCLC; 10 µM unless noted 102% | NCI-H522 lung 66.6% | 786-0 renal; 10 µM unless noted 101% | COLO 205 colon 99.2% | DU-145 prostate; 10 µM unless noted 37.6% | MALME-3M melanoma; 10 µM unless noted 98.8% | MDA-MB-231 breast; 10 µM unless noted 115% | RXF 393 renal; 10 µM unless noted 11% | SF-268 CNS; 10 µM unless noted 84.8% | SF-295 CNS; 10 µM unless noted 101% | SF-539 CNS; 10 µM unless noted 94.6% | M14 melanoma; 10 µM unless noted 74.4%
active: A549/ATCC NSCLC; 10 µM unless noted -26.9% | K-562 leukemia; 10 µM unless noted -48.3% | UACC-257 melanoma; 10 µM unless noted -3.93%

O=C(Nc1cccc(-n2ccc3c(NC(=O)c4ccccc4)nccc32)c1)c1ccc(Cl)c(C(F)(F)F)c1
-53.7% (active) and 38.4% (inactive): SF-295 CNS; 10 µM unless noted
-9.83% (active) and 72.4% (inactive): NCI-H23 lung; 10 µM unless noted
2.58% (active) and 27.6% (inactive): K-562 leukemia; 10 µM unless noted
-50.5% (active) and 67.7% (inactive): HOP-62 NSCLC; 10 µM unless noted
inactive: NCI-H226 lung; 10 µM unless noted 34.5% and 75.3% | NCI-H322M lung; 10 µM unless noted 22.6% and 79.3% | NCI-H522 lung 82.8% | A549/ATCC NSCLC; 10 µM unless noted 36.8% | UACC-257 melanoma; 10 µM unless noted 65.2%
-74.9% (active) and 48% (inactive): 786-0 renal; 10 µM unless noted
-66% (active) and 52.8% (inactive): SF-539 CNS; 10 µM unless noted
-51.4% (active) and 12.8% (inactive): NCI-H460 lung; 10 µM unless noted
-29.6% (active) and 64% (inactive): M14 melanoma; 10 µM unless noted
-89.4% (active) and 94.8% (inactive): RXF 393 renal; 10 µM unless noted
-49.7% (active) and 55.7% (inactive): COLO 205 colon
active: HOP-92 NSCLC; 10 µM unless noted -13.5% | MALME-3M melanoma; 10 µM unless noted -35.4% | SF-268 CNS; 10 µM unless noted -44.1%
-36% (active) and 61.6% (inactive): DU-145 prostate; 10 µM unless noted
-11.2% (active) and 81.4% (inactive): MDA-MB-231 breast; 10 µM unless noted

S=C(S)N1CCCC1
inactive: NCI-H23 lung; 10 µM unless noted 108% and 102% | NCI-H226 lung; 10 µM unless noted 108% and 111% | NCI-H322M lung; 10 µM unless noted 107% and 97.7% | HOP-62 NSCLC; 10 µM unless noted 124% and 100% | NCI-H460 lung; 10 µM unless noted 62.2% | HOP-92 NSCLC; 10 µM unless noted 91.9% and 88% | A549/ATCC NSCLC; 10 µM unless noted 70.6% and 58.4% | 786-0 renal; 10 µM unless noted 103% and 106% | COLO 205 colon 60.7% and 49.9% | DU-145 prostate; 10 µM unless noted 105% and 128% | K-562 leukemia; 10 µM unless noted 39.6% and 76.5% | MALME-3M melanoma; 10 µM unless noted 96.1% and 99.7% | MDA-MB-231 breast; 10 µM unless noted 92.3% and 125% | RXF 393 renal; 10 µM unless noted 112% and 125% | SF-268 CNS; 10 µM unless noted 97% and 116% | SF-295 CNS; 10 µM unless noted 112% and 103% | SF-539 CNS; 10 µM unless noted 110% and 128% | UACC-257 melanoma; 10 µM unless noted 96.5% and 92.6% | M14 melanoma; 10 µM unless noted 93.8% and 101%
active: NCI-H522 lung 8.09% and -11.7%

COc1ccc(-c2cn[nH]c2-c2cc(OC)c(OC)c(OC)c2)cc1N
3.28% (active) and 17.5% (inactive): SF-295 CNS; 10 µM unless noted
inactive: NCI-H23 lung; 10 µM unless noted 22.5% and 28.3% | NCI-H226 lung; 10 µM unless noted 69.4% and 50.2% | NCI-H322M lung; 10 µM unless noted 45.3% and 36.2% | HOP-62 NSCLC; 10 µM unless noted 52.2% and 35.6% | HOP-92 NSCLC; 10 µM unless noted 53.9% and 22.5% | A549/ATCC NSCLC; 10 µM unless noted 12.4% and 23% | 786-0 renal; 10 µM unless noted 18.1% and 25.6% | K-562 leukemia; 10 µM unless noted 11% and 11.5% | MALME-3M melanoma; 10 µM unless noted 78.7% and 44.3% | MDA-MB-231 breast; 10 µM unless noted 22.9% and 14.6% | RXF 393 renal; 10 µM unless noted 19.3% | SF-268 CNS; 10 µM unless noted 26.5% and 48.8% | UACC-257 melanoma; 10 µM unless noted 66.7% | M14 melanoma; 10 µM unless noted 10.5% and 15%
13.8% (inactive) and 3.66% (active): DU-145 prostate; 10 µM unless noted
active: NCI-H460 lung; 10 µM unless noted 4.87% and 8.68% | NCI-H522 lung 0.102% and 3.18% | COLO 205 colon -55.7% and -53.2% | SF-539 CNS; 10 µM unless noted 1.73% and -4.41%

CC#C[C@]1(O)CC[C@H]2[C@@H]3CCC4=CC(=O)CCC4=C3[C@@H](c3ccc4c(c3)OCO4)C[C@@]21C
inactive: NCI-H23 lung; 10 µM 82.8% | NCI-H226 lung; 10 µM 85.2% | NCI-H322M lung; 10 µM 90% | HOP-62 NSCLC; 10 µM 81.3% | NCI-H460 lung; 10 µM 90.5% | HOP-92 NSCLC; 10 µM 66.1% | A549/ATCC NSCLC; 10 µM 66.7% | 786-0 renal; 10 µM 69.5% | COLO 205 colon 101% | DU-145 prostate; 10 µM 101% | K-562 leukemia; 10 µM 83% | MALME-3M melanoma; 10 µM 97.8% | MDA-MB-231 breast; 10 µM 62.1% | RXF 393 renal; 10 µM 69.5% | SF-268 CNS; 10 µM 71.3% | SF-295 CNS; 10 µM 58.5% | SF-539 CNS; 10 µM 75% | UACC-257 melanoma; 10 µM 90.1% | M14 melanoma; 10 µM 81.9%
active: NCI-H23 lung; 100 µM -8.63% | NCI-H226 lung; 100 µM -21.7% | NCI-H322M lung; 100 µM 7.01% | HOP-62 NSCLC; 100 µM -15.3% | NCI-H460 lung; 100 µM -45.9% | HOP-92 NSCLC; 100 µM -33.2% | A549/ATCC NSCLC; 100 µM -19.7% | 786-0 renal; 100 µM -30.5% | DU-145 prostate; 100 µM -13.9% | K-562 leukemia; 100 µM 1.72% | MALME-3M melanoma; 100 µM -29.8% | MDA-MB-231 breast; 100 µM -42.9% | RXF 393 renal; 100 µM -50.7% | SF-268 CNS; 100 µM -4.41% | SF-295 CNS; 100 µM -41.1% | SF-539 CNS; 100 µM -58.8% | UACC-257 melanoma; 100 µM -38.7% | M14 melanoma; 100 µM -53.8%
